Where “and” joins values, the source holds several entries; their conditions need not be identical. Equal entries are not always repeated. About 750 (58%) of roughly 1,300 compounds were called active. Some of the results follow. Some compounds were tested as several samples or in several runs, with calls that do not always agree.
target: Sulfhydryl oxidase 1 (Homo sapiens) (UniProt O00391); assay: QSOX1 enzyme inhibitors, primary screen, biochemical, ROS-Glo H2O2 luminescence, HTS (AID 1347418); conditions: recombinant QSOX1, ROS-Glo H2O2 luminescence, at 12.5 µM, stronger effect = higher value; active = any value above zero unless noted
Sequence (O00391 whole entry, looked up): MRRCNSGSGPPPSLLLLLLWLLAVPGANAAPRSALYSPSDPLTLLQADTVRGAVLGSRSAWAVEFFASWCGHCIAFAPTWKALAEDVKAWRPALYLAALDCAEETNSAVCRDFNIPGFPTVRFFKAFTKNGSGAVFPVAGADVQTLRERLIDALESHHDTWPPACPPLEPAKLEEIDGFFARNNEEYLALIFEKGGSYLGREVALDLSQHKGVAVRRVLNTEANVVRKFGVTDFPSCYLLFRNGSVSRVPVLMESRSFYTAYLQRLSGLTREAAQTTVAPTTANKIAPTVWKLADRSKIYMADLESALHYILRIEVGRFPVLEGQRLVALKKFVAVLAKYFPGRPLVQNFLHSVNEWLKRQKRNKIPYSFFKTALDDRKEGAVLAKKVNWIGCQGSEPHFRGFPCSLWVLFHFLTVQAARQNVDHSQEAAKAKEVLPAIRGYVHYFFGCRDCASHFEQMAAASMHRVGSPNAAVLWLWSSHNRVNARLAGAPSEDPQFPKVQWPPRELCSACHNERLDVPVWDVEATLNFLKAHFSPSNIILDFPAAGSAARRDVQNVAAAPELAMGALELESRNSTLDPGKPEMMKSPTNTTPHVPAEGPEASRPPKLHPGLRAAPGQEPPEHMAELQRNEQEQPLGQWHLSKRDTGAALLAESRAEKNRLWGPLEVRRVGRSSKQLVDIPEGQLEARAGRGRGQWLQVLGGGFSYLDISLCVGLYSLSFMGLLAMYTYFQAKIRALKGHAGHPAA

| Compound | inhibition |
| --- | --- |
| CC[C@@]1(O)C(=O)OCc2c1cc1n(c2=O)Cc2cc3ccccc3nc2-1 | 6.2% [setting not given] (active) |
| COc1ccccc1N1CCNCC1 | -0.9% [setting not given] (inactive) |
| C#CCOC(=O)C1=CCCN(C)C1 | -6.3% (inactive) |
| O=c1[nH]c2ccccc2n1CCCN1CCC(n2c(=O)[nH]c3cc(Cl)ccc32)CC1 | -1.8% [setting not given] (inactive) |
| O=C1CC[C@@]2(O)C3Cc4ccc(O)c5c4C2(CCN3CC2CC2)[C@H]1O5 (some centres undefined) | 1.2% [setting not given] (active) |
| O=S1(=O)N(CCN2CC=C(c3c[nH]c4cc(F)ccc34)CC2)c2cccc3c2N1CCC3 | 4.2% (active) |
| CC(C)NC(C)Cc1ccc(I)cc1 (centres undefined) | 5.2% [setting not given] (active) |
| NN=C(N)N | 6.4% (active) and -1.5% (inactive) |
| CCCN1CCC[C@@H](c2cccc(O)c2)C1 | -1.9% (inactive) |
| NCc1cc(=O)[nH]o1 | -4.8% (inactive) |
| NC(=O)CN1CC(O)CC1=O (centres undefined) | 1.1% [setting not given] (active) |
| Clc1cnc(Oc2ccc(Oc3ncc(Cl)cc3Cl)cc2)c(Cl)c1 | -1.5% [setting not given] (inactive) |
| OC1CCCCC1N1CCC(c2ccccc2)CC1 (centres undefined) | -0.9% [setting not given] (inactive) |
| CCCN1CC[C@@H]2c3cc(O)ccc3CC[C@@H]21 | -5.9% (inactive) |
| C/C=C(/C)C(=O)O[C@H]1C(C)=C2[C@H]([C@@H]1OC(=O)CCCCCCC)[C@@](C)(OC(C)=O)C[C@H](OC(=O)CCC)[C@@]1(O)[C@H]2OC(=O)[C@@]1(C)O | -0.7% (inactive) |
| Clc1ccc(N2CC3CCC(C2)N3)nn1 | 1.8% (active) |
| CCCN(CCC)[C@@H]1CCc2cccc(O)c2C1 | 3.9% (active) |
| CCn1cnc2c(Nc3cccc(Cl)c3)nc(N[C@@H]3CCCC[C@@H]3N)nc21 | 0.3% (active) |
| CC(CCc1ccccc1)NC(C)C(O)c1ccc(O)cc1 (centres undefined) | 0.8% (active) |
| O=C(O)c1nn(Cc2ccc(Cl)cc2Cl)c2ccccc12 | 6.3% [setting not given] (active) |
| CC(C)(C)c1cc(C=C(C#N)C#N)cc(C(C)(C)C)c1O | 27.7% (active) |
| Nc1ccc(CCN2CCN(c3cccc(C(F)(F)F)c3)CC2)cc1 | 2.2% (active) |
| NCC1(CC(=O)O)CCCCC1 | -2.9% [setting not given] (inactive) |
| CCCN(CCC)CCc1c[nH]c2ccc(C(N)=O)cc12 | -6.3% [setting not given] (inactive) |

| Compound | inhibition |
| --- | --- |
| CCCC(C)(COC(N)=O)COC(=O)NC(C)C (centres undefined) | 1.5% [setting not given] (active) |
| CC(C)(O)[C@@H]1[C@H]2OC(=O)[C@@H]1[C@]1(O)C[C@H]3O[C@]34C(=O)O[C@H]2[C@]14C (tested in a mixture with another compound) | -1.5% (inactive) |
| Nc1ccncc1 | -1% [setting not given] (inactive) |
| CC(C)[C@H]1CN[C@H](C(=O)O)[C@H]1CC(=O)O | 0.8% (active) |
| CN(N=O)c1cc(O)ccc1O | 4.1% (active) |
| CCCn1c(C)c(C(=O)c2ccc3ccccc3c2)c2ccccc21 | 3.4% [setting not given] (active) |
| CN1C2CCC1CC(OC(=O)c1cc(Cl)cc(Cl)c1)C2 (centres undefined) | -0.7% (inactive) |
| C[C@H]1C2Cc3ccc(O)cc3C1(C)CCN2CC1CC1 (some centres undefined) | 4.5% [setting not given] (active) |
| CCCN(CCC)[C@H]1CCc2c(F)ccc(O)c2C1 | -4.8% (inactive) |
| O=c1[nH]oc2c1CCNC2 | -7.3% (inactive) |
| N#CC(=Cc1ccc(O)c(O)c1)C(N)=S | 26.9% (active) |
| Oc1ccc2c3c1O[C@H]1c4[nH]c5c(c4C[C@@]4(O)[C@@H](C2)N(CC2CC2)CC[C@]314)C[C@@]1(O)[C@H]2Cc3ccc(O)c4c3[C@@]1(CCN2CC1CC1)[C@H]5O4 | 0.3% (active) |
| Cc1cc([C@@H]2CCCN2C)on1 | 4.2% (active) |
| CC(N)Cc1c[nH]c2ccc(O)cc12 (centres undefined) | 20.8% [setting not given] (active) |
| O=[N+]([O-])c1ccc2nc(N3CCNCC3)ccc2c1 | 0.9% (active) |
| CN[C@@H]1C[C@@H](c2ccc(Cl)c(Cl)c2)c2ccccc21 | -1.2% (inactive) |
| NC(N)=Nc1ccc2[nH]c3c(c2c1)C[C@@]1(O)[C@H]2Cc4ccc(O)c5c4[C@@]1(CCN2CC1CC1)[C@H]3O5 | 7.1% [setting not given] (active) |
| CC12CCC3C(CCC4=C(O)C(=O)CCC43C)C1CCC2=O (centres undefined) | 0.2% [setting not given] (active) |
| CC(N)Cc1c[nH]c2ccc(OCc3cccs3)cc12 (centres undefined) | 0.1% [setting not given] (active) |
| Cn1cnc(CCN)c1 | -4.6% (inactive) |
| CP(=O)(O)C1=CCNCC1 | 0.8% (active) |
| COC(=O)C1=CCCN(C)C1 | 0.8% [setting not given] (active) |
| C=CCN(C1=NCCN1)c1c(Cl)cccc1Cl | -6.5% (inactive) |
| CC(C)=CCOc1c2occc2cc2ccc(=O)oc12 | 2.6% [setting not given] (active) |

| Compound | inhibition |
| --- | --- |
| CCOC(=O)c1ncn2c1[C@@H]1CCCN1C(=O)c1cc(OC)ccc1-2 | 3.1% (active) |
| CN1CC[C@@]2(C)c3cc(O)ccc3N(C)C12 (some centres undefined) | 15.2% (active) |
| CCCCCCC(C)(C)c1ccc([C@@H]2C[C@H](O)CC[C@H]2CCCO)c(O)c1 | 5.1% [setting not given] (active) |
| COc1ccc2c(c1)[C@@]13CCCC[C@H]1[C@@H](C2)NCC3 | 1.4% [setting not given] (active) |
| COc1cc(C(O)CN)ccc1O (centres undefined) | 4.4% (active) |
| Clc1cc(I)cc(Cl)c1NC1=NCCN1 | -4.1% (inactive) |
| COc1ccc2c(c1OC)C(=O)O[C@H]2[C@@H]1c2cc3c(cc2CCN1C)OCO3 | -2.2% (inactive) |
| O=C(O)[C@@H]1CCN1 | 9.3% (active) |
| CC(=O)OCC1=C(C(=O)O)N2C(=O)[C@@H](NC(=O)CCC[C@@H](N)C(=O)O)[C@H]2SC1 | -4.2% (inactive) |
| C[C@@H]1O[C@@H](O[C@H]2C[C@@H](O)[C@]3(CO)[C@@H]4C(CC[C@]3(O)C2)[C@@]2(O)CC[C@H](C3COC(=O)C3)[C@@]2(C)C[C@H]4O)[C@H](O)[C@H](O)[C@H]1O (some centres undefined) | -6.9% (inactive) |
| CNCC(O)c1ccc(O)cc1 (centres undefined) | 2.1% [setting not given] (active) |
| CC(N)c1cccc(Cl)c1Cl (centres undefined) | 6.2% (active) |
| NC(Cc1ccc(N(CCCl)CCCl)cc1)C(=O)O (centres undefined) | 32.1% (active) |
| O=C1NCN(c2ccccc2)C12CCN(CC1COc3ccccc3O1)CC2 (centres undefined) | -3.1% (inactive) |
| NC(=O)CN1CCCC1=O | 2.9% [setting not given] (active) |
| N[C@@]1(C(=O)O)CC[C@@H](C(=O)O)C1 | -1.7% (inactive) |
| Cc1ccc(S(=O)(=O)N[C@@H](CCCCN)C(=O)CCl)cc1 | 2.5% (active) |
| CN1C(=O)CCS(=O)(=O)C1c1ccc(Cl)cc1 (centres undefined) | 4.6% (active) |
| CCC1(c2ccc(N)cc2)CCC(=O)NC1=O (centres undefined) | -0.8% [setting not given] (inactive) |
| O=C(O)c1cc[c]([Hg][Cl])cc1 | -7.7% (inactive) |
| CCCCC/C=C\C/C=C\C/C=C\C/C=C\CCCC(=O)NCC(=O)O | 2.2% (active) |
| Cc1sc2ccccc2c1CC1=NCCN1 | -3.3% (inactive) |
| NC(=NCCC[C@H](N)C(=O)O)N[N+](=O)[O-] | -2.6% (inactive) |
| Cc1[nH]c2ccc(O)cc2c1CCN | 16.3% [setting not given] (active) |

| Compound | inhibition |
| --- | --- |
| O=c1c2ccccc2[se]n1-c1ccccc1 | 61% [setting not given] (active) |
| C[Se]C[C@H](N)C(=O)O | 3.9% (active) |
| CC1(C(=O)O)C2CCC(O2)C1(C)C(=O)O (centres undefined) | -3.3% (inactive) |
| CNc1ccc2oc(C[C@H]3O[C@@]4(CC[C@H]3C)O[C@H]([C@H](C)C(=O)c3ccc[nH]3)[C@H](C)C[C@H]4C)nc2c1C(=O)O | 14.2% [setting not given] (active) |
| C[C@]12N[C@H](Cc3ccccc31)c1ccccc12 | 2.8% [setting not given] (active) |
| C[C@H](N)CN1CCc2ccc(Br)cc21 | 35.7% (active) |
| CN1C2CCC1CC(OC(c1ccccc1)c1ccccc1N)C2 (centres undefined) | 1.1% (active) |
| NC(CP(=O)(O)O)C(=O)O (centres undefined) | 2.8% (active) |
| N#CC(C#N)=Cc1ccc(O)c(O)c1 | 31.5% (active) |
| CC(=O)NCCc1c[nH]c2ccccc12 | 12.2% [setting not given] (active) |
| NCCCP(=O)(O)O | 6.4% (active) |
| NC(N)=NOCC[C@H](N)C(=O)O | 4% [setting not given] (active) |
| COc1ccc2[nH]c3c(c2c1)CCNC3 | 0.8% (active) |
| COc1ccc2c(c1)C13CCCCC1C(C2)N(C)CC3 (centres undefined) | -2.3% [setting not given] (inactive) |
| CC(=O)[C@H]1CC[C@H]2[C@@H]3CC[C@H]4C[C@](C)(O)CC[C@]4(C)[C@H]3CC[C@]12C | 0.1% [setting not given] (active) |
| c1ccc2c(c1)OCC(C1=NCCN1)O2 (centres undefined) | -2.6% (inactive) |
| NNC(=O)c1ccc(O)cc1 | -1% (inactive) |
| CN1CCc2cccc(Cl)c2CC1 | -4.5% (inactive) |
| Oc1ccc2c3c1O[C@H]1c4oc5ccccc5c4C[C@@]4(O)C(C2)N(CC2CC2)CCC314 (some centres undefined) | 1.7% [setting not given] (active) |
| C=CCN1CC[C@]23CCCCC2[C@H]1Cc1ccc(O)cc13 (some centres undefined) | 4.2% [setting not given] (active) |
| CC(N)[C@H](O)c1ccc(O)c(O)c1 (some centres undefined) | 10.4% [setting not given] (active) |
| CC(=O)[C@H]1CC[C@H]2[C@@H]3CC[C@H]4C[C@H](O)CC[C@]4(C)[C@H]3C(=O)C[C@]12C | -0.2% [setting not given] (inactive) |

Reference: PubChem BioAssay AID1347418 (Sanford-Burnham Center for Chemical Genomics, 2020)
